Screens as filed in PubChem BioAssay.
Rows were chosen to be rich in hits. Some 5.7% of all compounds tested hit in one or more screens of this group.
KB-V1 cytotox: KB-V1 MDR subline cytotoxicity; KB-V1 MDR cells viability, CellTiter-Glo, 72 h; Potency, µM (series often up to 46.1 µM), hits mostly cytotoxic; actives 3.4% (n = 400,000); AID 1347076; note: potency is the fitted concentration of half-maximal effect; nearly all actives have a fitted effect of over 60% in size
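KB-V1 MDR subline cells in DMEM (phenol-red free, 10% FBS) exposed to compounds in qHTS concentration series for 72 h at 37 degrees C. Viability read by CellTiter-Glo luminescence; concentration-effect curves fitted after normalization and correction.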
KB-3-1 tox: KB-3-1 parental cell cytotoxicity | Potency, µM (titrated, usually from 46.1 µM), usual class: cytotoxic | actives 1.4% (n = 400,000) | KB-3-1 viability, CellTiter-Glo ATP luminescence, 72 h; note: potency is the fitted concentration of half-maximal effect; nearly all actives have a fitted effect of over 60% in size
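KB-3-1 cells, DMEM (no phenol red) + 10% FBS; compound by pin transfer, 72 h, 37 °C. Readout: CellTiter-Glo luminescence after 10 min. Data normalized, curve-fitted.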
PI4K2A inh: blocks human PI4K2A kinase activity; Q9BTU6; purified PI4K2A, ADP-Glo luminescence, 1 h; active compounds read low; activity change, negative = inhibition, % at 76.9 µM; actives 0.13% (n = 420,000); AID 1346378; in the data active = activity change below about -50%; inconclusive = mostly about -30% to -49%;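 note: -100% = wells without enzyme as full effect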
Target sequence (Q9BTU6 whole entry, looked up): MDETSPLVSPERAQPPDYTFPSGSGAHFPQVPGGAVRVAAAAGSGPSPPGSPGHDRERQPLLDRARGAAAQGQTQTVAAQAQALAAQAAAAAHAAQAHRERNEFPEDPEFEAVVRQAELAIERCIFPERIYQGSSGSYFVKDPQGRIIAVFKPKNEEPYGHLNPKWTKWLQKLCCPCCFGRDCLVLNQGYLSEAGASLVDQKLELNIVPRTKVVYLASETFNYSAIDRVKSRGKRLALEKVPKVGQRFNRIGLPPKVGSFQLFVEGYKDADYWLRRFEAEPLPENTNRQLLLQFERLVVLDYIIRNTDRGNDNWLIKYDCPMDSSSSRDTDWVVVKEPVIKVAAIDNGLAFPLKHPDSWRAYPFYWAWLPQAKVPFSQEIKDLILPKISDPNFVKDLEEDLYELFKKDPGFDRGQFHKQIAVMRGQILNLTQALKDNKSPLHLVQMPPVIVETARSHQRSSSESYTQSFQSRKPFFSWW
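ADP-Glo luminescence measured ADP generated by PI4K2A enzyme (4 ug/mL before mixing) with 1.2 mM PI substrate (pre-mix) and 300 microM ATP (pre-mix). Tris pH7.5 buffer with MgCl2, Triton X-100; 1 h reaction at ambient temperature.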
A549 tox: kills or reduces viability of A549 cells in Nrf2 counter-screen; A549 ARE-Fluc cells, CellTiter-Fluor viability, 18-24 h; Potency, µM (top dose mostly 46 µM), inactives show top-dose activity change, negative = cytotoxicity, most hits filed as inhibitors; actives 0.16% (n = 390,000); AID 504648; note: potency is the fitted concentration of half-maximal effect
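A549 ARE_Fluc cells in 5% FBS OPTI-MEM were exposed to compounds in concentration-response for 18-24 h at 37 deg C. Viability was read by CellTiter-Fluor fluorescence (Ex 405/Em 525) after 30 min, before the luciferase read.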
Giardia kill: Giardia lamblia killing; actives 0.15% (n = 340,000); activity change, % at 7.66 µM, hits read low; Giardia lamblia trophozoite viability; in the data active = activity change below about -80%; inconclusive = between about -30% and that limit;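 note: parasites exposed to compound for two days anaerobically before the ATP read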
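Media and compound were dispensed first, then trophozoites at 100 cells/well; plates sat 48 hrs at 37 deg C without oxygen before ATP luminescence reagent was added and read after 15-30 min at room temperature.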
Nrf2 inh: inhibitors of Nrf2 signaling; A549 ARE-Fluc reporter, luciferase luminescence, 18-24 h; Potency, µM (doses to about 46 µM), for the others: top-dose activity change, negative = inhibition, most hits filed as inhibitors; actives 2.1% (n = 360,000); note: potency is the fitted concentration of half-maximal effect; nearly all actives have a fitted effect of over 60% in size
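Concentration-response testing used A549 ARE_Fluc cells at 5000 cells/well. Following an 18-24 h compound incubation, viability was read by fluorescence (Ex 405/Em 525) and luciferase output by luminescence.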
An asterisk follows results filed as active; [ ] = dose if it differs, or a comment. Unless noted, calls come from the whole dose curve; as a rule, active = well fitted curve in the direction sought with a large enough effect; inconclusive = small, poorly fitted or top-dose-only effect, or another doubt; inactive = no such curve, though single readings can be large; an effect the other way counts as inactive or inconclusive. Unless noted, % is set by controls: 0 for no effect and ±100 for the full control effect.

Results for Cc1cc(Nc2nc3ccccc3nc2Cl)n(-c2ccccc2)n1 ?
KB-V1 cytotox: 13µM*; KB-3-1 tox: inconclusive; PI4K2A inh: 2.7; A549 tox: -7.1%; Giardia kill: -6.4; Nrf2 inh: inconclusive

What do the screens show for `COc1cc(C(=O)Nc2ccc3oc(-c4cccnc4)nc3c2)cc(OC)c1OC`?
KB-V1 cytotox: 14.6µM*; KB-3-1 tox: inactive; PI4K2A inh: -4.3; A549 tox: -2.3%; Giardia kill: -5.5; Nrf2 inh: inconclusive

What do the screens show for `CC1(C)CC(=O)C2=C(C1)OC1=C(C(=O)CC(C)(C)C1)C2c1ccc(O)cc1O`?
KB-V1 cytotox: inactive; KB-3-1 tox: inactive; PI4K2A inh: 12.2; A549 tox: 17.8µM*; Giardia kill: -2.2

Results for Cc1cc(N2CCN(S(=O)(=O)c3ccc4ccccc4c3)CC2)n2ncnc2n1 ?
KB-V1 cytotox: inconclusive; KB-3-1 tox: inactive; PI4K2A inh: -1.0; A549 tox: -4.5%; Giardia kill: 1.8; Nrf2 inh: -33.6%

What do the screens show for `O=C1C2CC=CCC2C(=O)N1c1ccc(Cc2ccncc2)cc1` (stereo not drawn)?
KB-V1 cytotox: 16.4µM*; KB-3-1 tox: inconclusive; PI4K2A inh: -0.4; A549 tox: -15.7%; Giardia kill: 13.1; Nrf2 inh: 9.2µM*

Results for COc1cccc2cc(C(=O)N3CCc4ccccc4C3)c(=O)oc12 ?
KB-V1 cytotox: inactive; KB-3-1 tox: inactive; PI4K2A inh: 10.4; A549 tox: 0.6%; Giardia kill: -3.1; Nrf2 inh: inconclusive

How did COc1ccccc1-c1cc(C(=O)Nc2c(C)n(C)n(-c3ccccc3)c2=O)no1 do in these assays?
KB-V1 cytotox: inactive; KB-3-1 tox: inactive; PI4K2A inh: -9.7; A549 tox: -6.5%[1.84 µM]; Giardia kill: 0.0; Nrf2 inh: -12.8%

Results for CC1CC(C)CN(C(=O)CSc2ncnc3sccc23)C1 (stereo not drawn) ?
KB-V1 cytotox: 20.6µM*; KB-3-1 tox: inactive; PI4K2A inh: -4.9; A549 tox: -3.0%; Giardia kill: -3.7; Nrf2 inh: 17.3%

How did COc1ccc(C2CC(=O)N(Cc3cccc(F)c3)c3ccccc3S2)cc1 (stereo not drawn) do in these assays?
KB-V1 cytotox: inconclusive; KB-3-1 tox: inconclusive; PI4K2A inh: 1.2; A549 tox: -15.7%; Nrf2 inh: inconclusive

How did CCN(CC)c1ccc(C=Nc2cc(C)ccc2C)c(O)c1 do in these assays?
KB-V1 cytotox: 23.1µM*; KB-3-1 tox: inconclusive; PI4K2A inh: 0.6; A549 tox: 6.8%; Giardia kill: -21.9; Nrf2 inh: 1.6%

What do the screens show for `CCN1C(=O)[C@H]2[C@@H](c3ccc(-c4cccc(Cl)c4)cc3)N3CCCC[C@@]3(C(=O)OC)[C@H]2C1=O`?
KB-V1 cytotox: inactive; KB-3-1 tox: inconclusive; PI4K2A inh: -2.6; A549 tox: -5.8%; Giardia kill: 4.5; Nrf2 inh: inconclusive

What do the screens show for `CCn1cc2nc(SCC(=O)Nc3ccccc3C(F)(F)F)n(Cc3ccc(C)cc3)c(=O)c2n1`?
KB-V1 cytotox: inconclusive; KB-3-1 tox: inconclusive; PI4K2A inh: -1.2; A549 tox: -2.6%; Nrf2 inh: -25.9%

Results for O=C(NN=Cc1cccc(OCc2ccccc2)c1)c1cc(-c2ccc(Cl)cc2)n[nH]1 ?
PI4K2A inh: -0.9

Results for CSc1ccc(-c2nc(CSCC(=O)N3CCOCC3)c(C)o2)cc1 ?
KB-V1 cytotox: 5.17µM*; KB-3-1 tox: inconclusive; PI4K2A inh: -1.5; A549 tox: -22.2%; Giardia kill: -4.8; Nrf2 inh: inconclusive

How did O=S1(=O)C2CC3C=CC2(CN1Cc1ccccc1)O3 (stereo not drawn) do in these assays?
A549 tox: -4.4%; Giardia kill: 0.2; Nrf2 inh: 27.9%

What do the screens show for `Cc1ccc(NC(=O)CSc2nnc3scc(-c4ccc(Cl)cc4)n23)cc1`?
KB-V1 cytotox: inactive; KB-3-1 tox: inactive; PI4K2A inh: -1.2; A549 tox: -1.0%; Nrf2 inh: 11.3%

Results for COc1ccc(-c2sc(N)nc2-c2ccccc2)cc1 ?
KB-V1 cytotox: inactive; KB-3-1 tox: inactive; A549 tox: 4.5%; Giardia kill: 6.0; Nrf2 inh: 5.2%
